In the supplement of paper PMC10849652:
Targets with a hit are over-represented here; the source holds about 7,900 in all. About 0.6% of all pairs of compound and target were hits.

Legend:
Assay in all cases: log2 fold change, soluble protein after heating vs DMSO (PISA); higher = thermal stabilisation; K562 cells, 10 uM, 30 min; active = over 0.2 and 3.5 SD of the protein, either way, in both replicates (recomputed)
saracatinib = compound: CN1CCN(CCOc2cc(OC3CCOCC3)c3c(Nc4c(Cl)ccc5c4OCO5)ncnc3c2)CC1 [saracatinib]
How it was run: (§1)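 Aliquots of K562 cells (2×10^6 cells/mL) treated with 10 μM compound for 30 min were heated for 3 min over 48°C-58°C. After pooling and extraction in PBS with 0.5% NP-40 at 4°C, soluble protein from a 21,000xg, 90 min spin was quantified by TMTpro 16plex LC-MS/MS with channel sums equalised. Thermal stability is expressed against control samples, from duplicates, as a log2 fold change.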

sotrastaurin = compound: CN1CCN(c2nc(C3=C(c4c[nH]c5ccccc45)C(=O)NC3=O)c3ccccc3n2)CC1 [sotrastaurin]
How it was run: as §1

alvocidib = compound: CN1CC[C@H](c2c(O)cc(O)c3c(=O)cc(-c4ccccc4Cl)oc23)[C@H](O)C1 [alvocidib]
How it was run: as §1

Tubastatin A = compound: CN1CCc2c(c3ccccc3n2Cc2ccc(C(=O)NO)cc2)C1 [Tubastatin A]
How it was run: as §1

[1] = compound: CNC(=O)C1=CC=CC=C1NC2=NC(=NC=C2Cl)NC3=C(C=C(C=C3)N4CCOCC4)OC
How it was run: as §1

defactinib = compound: CNC(=O)c1ccc(Nc2ncc(C(F)(F)F)c(NCc3nccnc3N(C)S(C)(=O)=O)n2)cc1 [defactinib]
How it was run: as §1

rucaparib = compound: CNCc1ccc(-c2[nH]c3cc(F)cc4c3c2CCNC4=O)cc1 [rucaparib]
How it was run: as §1

[2] = compound: CNc1nc(-c2ccc3c(N)n[nH]c3c2)cc(N2C[C@@H](C(=O)NC3CCCCC3)CC[C@H]2C)n1
How it was run: as §1

encorafenib = compound: COC(=O)N[C@@H](C)CNc1nccc(-c2cn(C(C)C)nc2-c2cc(Cl)cc(NS(C)(=O)=O)c2F)n1 [encorafenib]
How it was run: as §1

[3] = compound: COC(=O)[C@H](CCSC)NC(=O)C1=C(C=C(C=C1)NC[C@H](CS)N)C2=CC=CC=C2
How it was run: as §1

[4] = compound: COC1=CC=C(C=C1)CN2C=CC3=C2C=C(C=C3)C(=O)NO
How it was run: as §1

filanesib = compound: CON(C)C(=O)N1N=C(c2cc(F)ccc2F)S[C@@]1(CCCN)c1ccccc1 [filanesib]
How it was run: as §1

zotarolimus = compound: CO[C@H]1C[C@@H]2CC[C@@H](C)[C@@](O)(O2)C(=O)C(=O)N2CCCC[C@H]2C(=O)O[C@H]([C@H](C)C[C@@H]2CC[C@H](n3cnnn3)[C@H](OC)C2)CC(=O)[C@H](C)/C=C(\C)[C@@H](O)[C@@H](OC)C(=O)[C@H](C)C[C@H](C)/C=C/C=C/C=C/1C [zotarolimus]
How it was run: as §1

idasanutlin = compound: COc1cc(C(=O)O)ccc1NC(=O)[C@@H]1N[C@@H](CC(C)(C)C)[C@](C#N)(c2ccc(Cl)cc2F)[C@H]1c1cccc(Cl)c1F [idasanutlin]
How it was run: as §1

alisertib = compound: COc1cc(Nc2ncc3c(n2)-c2ccc(Cl)cc2C(c2c(F)cccc2OC)=NC3)ccc1C(=O)O [alisertib]
How it was run: as §1

[5] = compound: COc1cc2nc(-c3cc(F)ccc3O)nc(N[C@@H]3CNC[C@H]3C(C)(C)O)c2cc1OC
How it was run: as §1

gefitinib = compound: COc1cc2ncnc(Nc3ccc(F)c(Cl)c3)c2cc1OCCCN1CCOCC1 [gefitinib]
How it was run: as §1

[6] = compound: COc1cccc2cc(-c3nc([C@H]4CC[C@H](C(=O)O)CC4)n4ncnc(N)c34)[nH]c12
How it was run: as §1

lapatinib = compound: CS(=O)(=O)CCNCc1ccc(-c2ccc3ncnc(Nc4ccc(OCc5cccc(F)c5)c(Cl)c4)c3c2)o1 [lapatinib]
How it was run: as §1

pictilisib = compound: CS(=O)(=O)N1CCN(Cc2cc3nc(-c4cccc5[nH]ncc45)nc(N4CCOCC4)c3s2)CC1 [pictilisib]
How it was run: as §1

Measured: log2 fold change

PSMC5 (UniProt P62195)
inactive: saracatinib -0.041 | sotrastaurin -0.004 | alvocidib 0.065 | Tubastatin A -0.013 | [1] -0.028 | defactinib 0.066 | rucaparib 0.025 | [2] 0.065 | encorafenib 0.02 | [3] 0.009 | [4] -0.024 | filanesib 0.037 | zotarolimus -0.018 | idasanutlin 0 | alisertib -0.019 | [5] -0.053 | gefitinib -0.025 | [6] -0.031 | lapatinib 0.052 | pictilisib -0.05

PBK (UniProt Q96KB5)
UniProt Q96KB5, sequence (Q96KB5 whole entry, looked up): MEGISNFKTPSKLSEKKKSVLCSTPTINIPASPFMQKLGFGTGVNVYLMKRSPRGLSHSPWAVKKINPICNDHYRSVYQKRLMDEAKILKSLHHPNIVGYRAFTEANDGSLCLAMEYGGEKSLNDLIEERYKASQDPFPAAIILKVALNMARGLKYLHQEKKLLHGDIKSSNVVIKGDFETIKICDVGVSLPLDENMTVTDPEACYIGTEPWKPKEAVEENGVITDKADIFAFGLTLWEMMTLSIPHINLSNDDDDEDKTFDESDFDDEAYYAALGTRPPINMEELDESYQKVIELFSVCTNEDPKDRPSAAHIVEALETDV
inactive: saracatinib 0.01 | sotrastaurin -0.205 | alvocidib -0.02 | Tubastatin A 0.089 | [1] 0.093 | defactinib -0.15 | rucaparib 0.187 | [2] 0.005 | encorafenib 0.198 | [3] -0.111 | [4] -0.01 | filanesib 0.056 | zotarolimus 0.112 | idasanutlin 0.027 | alisertib -0.032 | [5] 0.014 | gefitinib 0.084 | [6] -0.169 | lapatinib -0.001 | pictilisib 0.086

PSMD11 (UniProt O00231)
inactive: saracatinib -0.065 | sotrastaurin -0.051 | alvocidib 0.051 | Tubastatin A 0.077 | [1] 0.013 | defactinib 0.059 | rucaparib 0.039 | [2] 0.041 | encorafenib 0.042 | [3] -0.05 | [4] 0.018 | filanesib -0.011 | zotarolimus 0.028 | idasanutlin 0.004 | alisertib -0.058 | [5] -0.052 | gefitinib -0.043 | [6] -0.071 | lapatinib 0.086 | pictilisib 0.003

PPIL4 (UniProt Q8WUA2)
UniProt Q8WUA2, sequence (Q8WUA2 whole entry, looked up): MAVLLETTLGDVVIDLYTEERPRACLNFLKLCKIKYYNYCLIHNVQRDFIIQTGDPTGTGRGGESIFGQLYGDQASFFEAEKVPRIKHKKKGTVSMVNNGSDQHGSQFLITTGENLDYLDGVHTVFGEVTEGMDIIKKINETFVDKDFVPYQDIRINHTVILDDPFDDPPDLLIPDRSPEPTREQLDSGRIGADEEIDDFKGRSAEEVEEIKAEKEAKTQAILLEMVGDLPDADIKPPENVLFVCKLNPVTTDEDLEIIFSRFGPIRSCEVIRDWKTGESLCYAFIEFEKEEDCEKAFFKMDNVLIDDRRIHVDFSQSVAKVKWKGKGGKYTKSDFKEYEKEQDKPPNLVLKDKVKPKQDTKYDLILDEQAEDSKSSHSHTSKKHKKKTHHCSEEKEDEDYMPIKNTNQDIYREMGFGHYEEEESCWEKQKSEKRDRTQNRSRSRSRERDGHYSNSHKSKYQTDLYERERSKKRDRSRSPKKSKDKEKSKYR
inactive: saracatinib -0.012 | sotrastaurin -0.072 | alvocidib -0.071 | Tubastatin A -0.005 | [1] -0.123 | defactinib -0.108 | rucaparib 0.07 | [2] 0.024 | encorafenib 0.086 | [3] -0.031 | [4] -0.001 | filanesib 0.116 | zotarolimus 0.032 | idasanutlin 0.101 | alisertib -0.003 | [5] 0.015 | gefitinib 0.002 | [6] -0.005 | lapatinib 0.02 | pictilisib 0.018

PCBP2 (UniProt F8VRH0)
inactive: saracatinib 0.255 | sotrastaurin -0.319 | alvocidib 0.106 | Tubastatin A 0.155 | [1] 0.105 | defactinib 0.009 | rucaparib 0.066 | [2] -0.014 | encorafenib 0.014 | [3] 0.066 | [4] 0.139 | filanesib 0.107 | zotarolimus 0.013 | idasanutlin 0.218 | alisertib 0.305 | [5] -0.34 | gefitinib 0.055 | [6] -0.21 | lapatinib 0.06 | pictilisib -0.231

PFAS (UniProt O15067)
UniProt O15067, sequence (O15067 whole entry, looked up): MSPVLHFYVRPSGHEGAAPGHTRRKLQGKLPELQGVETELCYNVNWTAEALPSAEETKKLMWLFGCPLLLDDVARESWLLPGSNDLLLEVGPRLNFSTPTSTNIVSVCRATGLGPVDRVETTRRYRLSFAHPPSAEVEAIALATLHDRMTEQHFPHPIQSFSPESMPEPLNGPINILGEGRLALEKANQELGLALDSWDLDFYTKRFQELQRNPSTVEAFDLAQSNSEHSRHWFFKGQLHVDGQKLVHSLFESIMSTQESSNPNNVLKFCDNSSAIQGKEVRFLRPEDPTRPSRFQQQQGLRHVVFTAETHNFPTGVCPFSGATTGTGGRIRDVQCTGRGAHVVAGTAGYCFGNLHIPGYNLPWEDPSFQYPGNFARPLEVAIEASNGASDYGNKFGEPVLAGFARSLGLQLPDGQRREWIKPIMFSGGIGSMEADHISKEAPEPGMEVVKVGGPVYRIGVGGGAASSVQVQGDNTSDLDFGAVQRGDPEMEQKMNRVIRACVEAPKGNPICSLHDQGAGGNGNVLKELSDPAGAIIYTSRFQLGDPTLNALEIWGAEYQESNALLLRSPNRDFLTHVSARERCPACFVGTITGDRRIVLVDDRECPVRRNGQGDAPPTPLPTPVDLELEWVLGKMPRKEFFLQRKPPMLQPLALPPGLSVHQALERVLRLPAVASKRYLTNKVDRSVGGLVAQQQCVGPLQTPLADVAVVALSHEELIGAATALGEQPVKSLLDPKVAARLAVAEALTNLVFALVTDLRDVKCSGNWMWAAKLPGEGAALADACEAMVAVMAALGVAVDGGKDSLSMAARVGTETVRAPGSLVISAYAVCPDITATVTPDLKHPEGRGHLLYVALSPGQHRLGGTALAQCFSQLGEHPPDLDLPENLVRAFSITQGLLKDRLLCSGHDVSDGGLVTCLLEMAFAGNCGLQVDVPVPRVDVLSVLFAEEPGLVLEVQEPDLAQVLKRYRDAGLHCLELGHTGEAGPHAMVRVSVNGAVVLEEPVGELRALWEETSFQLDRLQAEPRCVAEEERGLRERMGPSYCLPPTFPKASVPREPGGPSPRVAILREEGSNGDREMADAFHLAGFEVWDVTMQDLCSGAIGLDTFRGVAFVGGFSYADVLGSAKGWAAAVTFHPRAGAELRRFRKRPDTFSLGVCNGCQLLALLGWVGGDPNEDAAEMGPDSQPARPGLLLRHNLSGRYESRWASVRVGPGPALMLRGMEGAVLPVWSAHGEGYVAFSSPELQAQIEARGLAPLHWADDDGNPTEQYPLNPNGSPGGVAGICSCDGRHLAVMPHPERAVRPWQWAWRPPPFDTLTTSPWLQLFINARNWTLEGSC
inactive: saracatinib -0.043 | sotrastaurin 0 | alvocidib -0.066 | Tubastatin A 0.046 | defactinib -0.029 | rucaparib 0 | [2] 0.251 | encorafenib 0.011 | [3] -0.075 | [4] 0.149 | filanesib -0.045 | zotarolimus 0.069 | idasanutlin 0.085 | alisertib 0.029 | [5] 0.26 | gefitinib -0.005 | [6] 0.013 | lapatinib -0.063
active: [1] -0.324 | pictilisib -0.449

PEX7 (UniProt O00628)
inactive: saracatinib 0.045 | sotrastaurin 0.06 | alvocidib -0.023 | Tubastatin A 0.061 | [1] 0.005 | defactinib -0.005 | rucaparib -0.047 | [2] 0.03 | encorafenib -0.023 | [3] -0.039 | [4] 0.013 | filanesib -0.063 | zotarolimus 0.058 | idasanutlin -0.002 | alisertib -0.01 | [5] -0.09 | gefitinib -0.003 | [6] 0.072 | lapatinib -0.032 | pictilisib 0.055

PLBD1 (UniProt Q6P4A8)
UniProt Q6P4A8, sequence (Q6P4A8 whole entry, looked up): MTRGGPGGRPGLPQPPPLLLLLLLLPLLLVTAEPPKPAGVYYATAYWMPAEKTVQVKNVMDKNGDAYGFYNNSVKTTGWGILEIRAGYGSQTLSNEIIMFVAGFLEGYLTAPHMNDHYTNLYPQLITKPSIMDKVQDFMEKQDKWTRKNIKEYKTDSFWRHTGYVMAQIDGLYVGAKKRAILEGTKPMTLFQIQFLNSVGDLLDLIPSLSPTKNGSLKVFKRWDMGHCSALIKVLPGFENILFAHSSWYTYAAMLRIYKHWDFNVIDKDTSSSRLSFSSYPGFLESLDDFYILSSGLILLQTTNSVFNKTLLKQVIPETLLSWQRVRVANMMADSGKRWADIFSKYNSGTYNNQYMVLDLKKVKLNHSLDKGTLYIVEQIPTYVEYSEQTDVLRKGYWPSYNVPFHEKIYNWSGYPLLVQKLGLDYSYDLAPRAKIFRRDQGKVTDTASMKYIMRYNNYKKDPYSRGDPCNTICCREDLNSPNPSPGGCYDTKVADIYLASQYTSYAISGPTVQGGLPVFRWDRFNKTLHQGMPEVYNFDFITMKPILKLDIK
inactive: saracatinib 0.024 | sotrastaurin 0.071 | alvocidib -0.017 | Tubastatin A -0.013 | [1] 0.054 | defactinib 0.023 | rucaparib 0.034 | [2] 0.001 | encorafenib 0.001 | [3] 0 | [4] -0.076 | filanesib -0.051 | zotarolimus -0.057 | idasanutlin 0.019 | alisertib 0.169 | [5] -0.016 | gefitinib 0.019 | [6] 0.048 | lapatinib 0.03 | pictilisib 0.039

PRUNE1 (UniProt Q86TP1)
UniProt Q86TP1, sequence (Q86TP1 whole entry, looked up): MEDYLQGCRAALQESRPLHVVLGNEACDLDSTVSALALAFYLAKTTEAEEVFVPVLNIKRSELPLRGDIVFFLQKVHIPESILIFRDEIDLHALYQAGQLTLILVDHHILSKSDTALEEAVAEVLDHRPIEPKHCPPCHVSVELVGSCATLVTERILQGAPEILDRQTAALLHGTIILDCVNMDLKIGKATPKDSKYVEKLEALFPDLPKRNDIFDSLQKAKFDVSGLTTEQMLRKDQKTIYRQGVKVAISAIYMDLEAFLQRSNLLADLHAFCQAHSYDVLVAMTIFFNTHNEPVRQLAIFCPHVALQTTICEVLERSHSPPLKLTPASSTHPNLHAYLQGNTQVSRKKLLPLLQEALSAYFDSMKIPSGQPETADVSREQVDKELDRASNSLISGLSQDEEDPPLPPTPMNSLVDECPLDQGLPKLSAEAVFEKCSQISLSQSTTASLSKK
inactive: saracatinib -0.071 | sotrastaurin -0.045 | alvocidib -0.053 | Tubastatin A 0.017 | [1] 0.007 | defactinib -0.05 | rucaparib 0.027 | [2] 0.033 | encorafenib 0.006 | [3] 0.005 | [4] -0.083 | filanesib -0.047 | zotarolimus 0.026 | idasanutlin 0.023 | alisertib 0.091 | [5] 0.059 | gefitinib 0.006 | [6] -0.007 | lapatinib -0.038 | pictilisib 0.072

PPIL1 (UniProt Q9Y3C6)
inactive: saracatinib -0.007 | sotrastaurin -0.088 | alvocidib 0.096 | Tubastatin A -0.016 | [1] 0.042 | defactinib 0.09 | rucaparib 0.056 | [2] -0.062 | encorafenib 0.052 | [3] -0.042 | [4] -0.079 | filanesib 0.05 | zotarolimus -0.008 | idasanutlin -0.015 | alisertib -0.078 | [5] 0.12 | gefitinib -0.023 | [6] -0.017 | lapatinib -0.051 | pictilisib -0.028

PPT2 isoform 3 (UniProt Q9UMR5)
UniProt Q9UMR5, sequence (Q9UMR5 whole entry, looked up): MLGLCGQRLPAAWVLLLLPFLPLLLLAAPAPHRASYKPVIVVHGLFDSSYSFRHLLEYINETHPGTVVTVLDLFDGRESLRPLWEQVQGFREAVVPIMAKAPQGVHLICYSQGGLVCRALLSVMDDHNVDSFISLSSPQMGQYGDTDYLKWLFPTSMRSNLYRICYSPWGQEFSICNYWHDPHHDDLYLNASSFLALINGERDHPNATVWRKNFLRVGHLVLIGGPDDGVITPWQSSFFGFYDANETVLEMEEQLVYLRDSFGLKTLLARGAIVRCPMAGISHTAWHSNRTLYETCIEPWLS
inactive: saracatinib 0.042 | sotrastaurin 0.022 | alvocidib -0.04 | Tubastatin A 0.018 | [1] 0 | defactinib -0.023 | rucaparib 0.025 | [2] 0.038 | encorafenib -0.003 | [3] 0.029 | [4] 0.052 | filanesib 0.008 | zotarolimus -0.019 | idasanutlin -0.082 | alisertib -0.114 | [5] -0.029 | gefitinib -0.004 | [6] 0.093 | lapatinib 0.035 | pictilisib 0.024

PSMD12 (UniProt O00232)
UniProt O00232, sequence (O00232 whole entry, looked up): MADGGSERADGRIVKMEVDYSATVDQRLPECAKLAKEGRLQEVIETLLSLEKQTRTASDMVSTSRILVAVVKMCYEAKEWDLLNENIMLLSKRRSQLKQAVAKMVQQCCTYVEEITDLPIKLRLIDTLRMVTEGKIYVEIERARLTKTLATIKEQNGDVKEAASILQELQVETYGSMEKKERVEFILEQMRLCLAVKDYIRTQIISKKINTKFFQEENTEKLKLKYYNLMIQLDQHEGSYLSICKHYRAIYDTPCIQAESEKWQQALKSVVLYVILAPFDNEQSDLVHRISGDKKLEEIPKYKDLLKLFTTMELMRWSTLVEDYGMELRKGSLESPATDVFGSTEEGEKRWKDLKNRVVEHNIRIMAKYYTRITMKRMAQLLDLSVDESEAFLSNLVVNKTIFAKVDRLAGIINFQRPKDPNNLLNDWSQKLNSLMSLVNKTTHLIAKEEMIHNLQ
inactive: saracatinib -0.024 | sotrastaurin -0.029 | alvocidib 0.026 | Tubastatin A 0.04 | [1] 0.033 | defactinib 0.048 | rucaparib 0.014 | [2] 0.054 | encorafenib 0.031 | [3] -0.032 | [4] -0.015 | filanesib 0.047 | zotarolimus 0.013 | idasanutlin -0.025 | alisertib -0.096 | [5] -0.07 | gefitinib -0.018 | [6] -0.067 | lapatinib 0.096 | pictilisib -0.059

POLR2G (UniProt P62487)
inactive: saracatinib 0.041 | sotrastaurin -0.016 | Tubastatin A -0.045 | [1] 0.003 | defactinib 0.154 | rucaparib 0.039 | [2] 0.042 | encorafenib -0.016 | [3] -0.03 | [4] 0.039 | filanesib -0.014 | zotarolimus -0.046 | idasanutlin -0.006 | alisertib -0.054 | [5] 0.127 | gefitinib 0.001 | [6] 0.106 | lapatinib -0.022 | pictilisib 0.109
active: alvocidib 0.328

PCGF2 (UniProt P35227)
UniProt P35227, sequence (P35227 whole entry, looked up): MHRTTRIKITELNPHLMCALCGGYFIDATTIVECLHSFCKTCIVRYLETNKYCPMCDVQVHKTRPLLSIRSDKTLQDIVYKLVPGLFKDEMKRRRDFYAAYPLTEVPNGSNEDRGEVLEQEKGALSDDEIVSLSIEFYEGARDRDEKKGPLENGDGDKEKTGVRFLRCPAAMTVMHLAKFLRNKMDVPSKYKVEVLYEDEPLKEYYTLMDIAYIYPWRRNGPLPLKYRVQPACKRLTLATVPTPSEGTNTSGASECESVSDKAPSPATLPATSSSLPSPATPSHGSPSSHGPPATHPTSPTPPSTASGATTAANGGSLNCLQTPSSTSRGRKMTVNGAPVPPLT
inactive: saracatinib -0.029 | sotrastaurin 0.04 | alvocidib -0.074 | Tubastatin A 0.039 | [1] -0.057 | defactinib -0.129 | rucaparib 0.024 | [2] 0.122 | encorafenib 0.071 | [3] 0.027 | [4] -0.039 | filanesib 0.055 | zotarolimus 0.03 | idasanutlin -0.008 | alisertib 0.036 | [5] 0.11 | gefitinib 0.021 | [6] 0.018 | lapatinib -0.058 | pictilisib -0.02

PTPN23 (UniProt Q9H3S7)
inactive: saracatinib -0.007 | sotrastaurin -0.13 | alvocidib -0.061 | Tubastatin A 0.112 | [1] 0.055 | defactinib -0.169 | rucaparib 0.074 | [2] -0.055 | encorafenib 0.043 | [3] -0.023 | [4] 0.12 | filanesib 0.038 | zotarolimus 0.059 | idasanutlin -0.038 | alisertib 0.002 | [5] 0.044 | gefitinib 0.041 | [6] -0.008 | lapatinib -0.012 | pictilisib 0.037

PJA2 (UniProt O43164)
UniProt O43164, sequence (O43164 whole entry, looked up): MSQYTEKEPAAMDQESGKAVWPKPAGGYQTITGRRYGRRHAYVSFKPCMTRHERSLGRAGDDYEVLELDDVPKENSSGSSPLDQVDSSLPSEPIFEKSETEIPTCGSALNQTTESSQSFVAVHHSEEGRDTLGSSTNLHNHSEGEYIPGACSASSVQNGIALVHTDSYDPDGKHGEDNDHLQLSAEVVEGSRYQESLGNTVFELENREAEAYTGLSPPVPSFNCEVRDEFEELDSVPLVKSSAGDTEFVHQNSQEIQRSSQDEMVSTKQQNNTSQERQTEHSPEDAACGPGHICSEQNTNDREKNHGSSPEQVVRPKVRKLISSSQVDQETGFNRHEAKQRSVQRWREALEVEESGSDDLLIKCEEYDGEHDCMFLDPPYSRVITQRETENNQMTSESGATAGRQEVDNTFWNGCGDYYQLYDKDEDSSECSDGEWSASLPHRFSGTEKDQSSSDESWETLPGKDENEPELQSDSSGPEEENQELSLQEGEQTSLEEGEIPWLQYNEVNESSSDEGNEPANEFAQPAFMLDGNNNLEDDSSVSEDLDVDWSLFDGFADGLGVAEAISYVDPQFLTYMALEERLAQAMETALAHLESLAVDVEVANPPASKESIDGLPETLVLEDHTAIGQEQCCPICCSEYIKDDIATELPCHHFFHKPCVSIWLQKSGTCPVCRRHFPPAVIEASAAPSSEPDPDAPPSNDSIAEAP
inactive: saracatinib -0.057 | sotrastaurin -0.014 | alvocidib 0.054 | Tubastatin A 0.061 | [1] -0.013 | defactinib -0.003 | rucaparib 0.004 | [2] -0.053 | encorafenib -0.003 | [3] 0.049 | [4] -0.022 | filanesib 0.004 | zotarolimus -0.071 | idasanutlin 0.11 | alisertib -0.008 | [5] 0.024 | gefitinib -0.016 | [6] 0.001 | lapatinib -0.001 | pictilisib -0.049
